Screening results (PubChem)
NALP3 yeast inh: inhibitors of NALP3 inflammasome in yeast; Yeast reconstituted NLRP3/ASC/caspase-1, beta-gal luminescence, 24 h; inhibition, % at 10 µM; actives 0.39% (n = 330,000); AID 2825;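 active means inhibition of 50% or more; inactive means inhibition below 50%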;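 further: plate controls were induced DMSO wells for no effect and uninduced yeast grown without galactose for full effect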
tim23-1 inh: growth inhibitors of tim23-1 mutant yeast; S. cerevisiae tim23-1 growth, BacTiter-Glo luminescence, 24 h; inhibition, % at 20 µM; actives 1.3% (n = 330,000); AID 463212;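 active means growth inhibition of the mutant yeast at or above 50%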;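 further: temperature-sensitive mutant grown at 25 °C; plate controls were DMSO-treated mutant yeast for no effect and medium wells lacking yeast for full effect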
PfHsp90 set2: growth inhibition of yeast expressing Plasmodium Hsp90. actives 0.32% (n = 310,000). S. cerevisiae expressing PfHsp90, BacTiter-Glo ATP, 48 h; yeast lacking PDR1 and PDR3 efflux regulators. inhibition, % at 9.4 µM;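 active means every replicate shows inhibition above about 80%, whatever the replicate mean, limit read from the data; inconclusive means mean inhibition reaches the set limit but some replicate falls short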;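 further: 0% = DMSO neutral controls and 100% = 20 µM radicicol positive controls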
tim10-1 inh: inhibits growth of tim10-1 mutant yeast; S. cerevisiae tim10-1 ts strain growth, BacTiter-Glo, 24 h; actives 2.2% (n = 330,000); inhibition, % at 20 µM;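 active means inhibition of at least 40%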;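 further: mutant grown at 25 °C; 0% = DMSO wells with yeast and 100% = wells holding no yeast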
TIM10 inh: TIM10 yeast growth inhibition; S. cerevisiae TIM10 strain growth, BacTiter-Glo luminescence, 24 h; AID 463195; inhibition, % at 10 µM; actives 1.4% (n = 330,000);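 active means inhibition of 40% or more at the single tested concentration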;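 further: wild-type TIM10 isogenic control strain grown at permissive 25 °C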
tim10 confirm: TIM10 yeast growth inhibition, confirmed; actives 63% (n = 4,600); inhibition, % at 10 µM; S. cerevisiae tim10 strain growth, BacTiter-Glo luminescence, 24 h; shares compounds with TIM10 inh;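 active means inhibition of yeast growth at or above a set limit in either of two replicates at 10 µM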;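 further: this counterscreen used the strain with wild-type TIM10; 0% = yeast with DMSO and 100% = medium wells lacking yeast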
* marks the source's active call; other numbers are inactive results; ? = inconclusive; · = no result shown. Rows were chosen to be rich in hits. Some 3.7% of all compounds tested hit in one or more screens of this group.

SMILES	NALP3 yeast inh	tim23-1 inh	PfHsp90 set2	tim10-1 inh	TIM10 inh	tim10 confirm
c1ccc(-c2nc3cnccn3c2Nc2ccc3c(c2)OCCO3)cc1	4	35	21	34	44*	12
O=C(c1ccc(Cl)cc1)c1cc(-c2ccccn2)c(N2CCOCC2)s1	9	39	-10	37	40*	16
COc1cccc2sc(N3CCN(C(=O)c4ccco4)CC3)nc12	21	24	8	24	18	·
COc1ccc(OC)c(NP2(=O)OCC(C)([N+](=O)[O-])CO2)c1 (stereo not drawn)	·	·	30	·	·	·
COc1ccc(-c2cc(-c3cccs3)nc3sc(C#N)c(N)c23)cc1	15	28	-33	35	17	·
CCCc1ccc(Oc2cn[nH]c2-c2ccc(O)cc2O)cc1	7	-36	?	4	44*	72*
CCOC(=O)Nc1cccc(NC(=O)c2cc(OC)cc(OC)c2)c1	-2	49	18	22	41*	11
O=C(NN1CCCCC1)c1cnn2c(C(F)F)cc(-c3ccccc3)nc12	15	-11	-10	-7	-9	·
CC(NC(=O)/C(C#N)=C/c1ccc(Cl)c([N+](=O)[O-])c1)c1ccccc1 (stereo not drawn)	15	-91	·	20	63*	57*
COc1ccc(CNC(=S)NC(C)CCc2ccccc2)cc1 (stereo not drawn)	21	10	0	32	53*	21
Cc1ccc2[nH]c(C)c(/C=N/Nc3nc4ccccc4s3)c2c1	15	48	106*	39	42*	59*
Cc1ccc(O)c(C2=NCCNC(C(F)(F)F)=C2)c1	-3	-8	·	-22	5	·
O=C(Nc1cccc(-c2nn[nH]n2)c1)c1cccs1	-1	-7	28	-29	-7	·
Cc1ccccc1Nc1nc(Nc2ccccc2C)nc(SC2=NCCS2)n1	-1	33	-20	31	42*	45*
COc1cc(Cl)ccc1OCc1cc(C(=O)N2CCN(c3ccccn3)CC2)no1	33	43	-36	17	55*	68*
O=C(c1cc(COc2cccc(C(F)(F)F)c2)on1)N1CCC(Oc2cccnc2)CC1	14	39	3	38	43*	43*
CN(C)S(=O)(=O)Oc1ccc(C(=O)Nc2cccc(Cl)c2)cc1	15	47	-22	25	47*	45*
Clc1ccc(NCc2ccsc2)cc1	12	-6	·	-5	0	·
CN(CC(=O)Nc1cccc(F)c1)C(=O)c1cccc(S(=O)(=O)N2CC3(C)CC2CC(C)(C)C3)c1 (stereo not drawn)	11	16	·	15	12	·
Clc1ccc2c(c1)C(N1CCNCC1)Cc1ccccc1S2 (stereo not drawn)	24	4	0	22	48*	-40
COc1ccc(NC(=O)Cn2nc(C(=O)O)c3ccccc3c2=O)cc1S(=O)(=O)N1CCCCC1	-3	7	·	9	-2	·
CC[C@@]1(c2ccccc2)C(=O)N(C(=O)OC)N1C(=O)OC	13	-8	8	0	-14	·
CCC1CCC(NC(=O)Nc2cccc(OC)c2)CC1 (stereo not drawn)	34	25	-10	30	45*	24
Cc1cc(C)c2c(-n3cccc3)c(C(=O)NNS(=O)(=O)c3ccccc3)sc2n1	5	34	·	34	29	·
S=C(NCC1CCCCC1)Nc1ccc(Oc2ccccc2)cc1	30	23	-10	40	54*	30*
SMILES	NALP3 yeast inh	tim23-1 inh	PfHsp90 set2	tim10-1 inh	TIM10 inh	tim10 confirm
COC(=O)CSc1nc(-c2ccccc2)c2c(c1C#N)CCCC2	7	23	-25	30	41*	27
COc1ccc(-n2ncc3c(N4CCC(C)CC4)ncnc32)cc1	14	27	1	29	8	·
COc1ccc(N(CC(=O)N/N=C/c2cc(OC)ccc2OC)S(=O)(=O)c2ccccc2)cc1	-2	11	-27	7	55*	17
O=C(c1ccc(Cl)s1)N1CCc2ccccc21	28	16	24	12	6	·
Cc1ccc(NC(=O)COc2cccc3ccccc23)c(O)c1	27	-2	-23	-10	-5	·
CCOc1ccc(OCCSc2ccc(S(=O)(=O)N3CCN(C)CC3)cn2)cc1	43	50	-1	38	46*	52*
Fc1ccc(Cn2ccc(-c3cnc(-c4ccccc4)s3)n2)cc1	23	22	1	-13	-1	·
CCC(=O)Nc1cccc(C(=O)c2ccccc2)c1	12	13	6	-1	5	·
CN1CCOCCOc2ccccc2OCCOCC1	13	12	-5	2	58*	-2
CCN(CC)c1ccc(N=Cc2cc(Br)ccc2O)cc1	14	49	7	24	20	·
Cc1[nH]c2ccccc2c1/C=N/Nc1nc(Nc2ccc(F)cc2)nc(N2CCOCC2)n1	18	29	-7	-4	53*	34*
O=C(Nc1ccc(Cl)cc1)N1CCC(c2nc(-c3ccccc3Cl)no2)CC1	24	-6	-12	30	48*	19
O=C(Nc1ccc2nn(-c3ccccc3)nc2c1)c1ccco1	49	30	26	22	54*	51*
CC(NC(=O)CN1C(=O)NC2(CCCCC2)C1=O)c1ccc(S(N)(=O)=O)cc1 (stereo not drawn)	·	·	-44	·	·	·
COc1ccc(Nc2nccc(N(C)C)c2C#N)cc1	7	-6	7	4	55*	-6
O=C(CSc1ncn(-c2ccccc2)n1)c1cccs1	20	16	-31	28	48*	-7
Cc1ccc(-c2[nH]nc3c2C(c2ccoc2)C(C#N)=C(N)O3)cc1C (stereo not drawn)	6	42	26	39	41*	30
COc1ccc(CC(=O)OC(C)C(=O)Nc2c(C)n(C)n(-c3ccccc3)c2=O)cc1OC (stereo not drawn)	12	-5	0	1	-11	·
CC[C@H](C)[C@H]1O[C@]2(CC[C@@H]1C)C[C@@H]1C[C@@H](CC=C(C)[C@@H](O[C@H]3C[C@H](OC)[C@@H](O[C@H]4C[C@H](OC)[C@@H](O)[C@H](C)O4)[C@H](C)O3)[C@@H](C)C=CC=C3CO[C@@H]4[C@H](O)C(C)=C[C@@H](C(=O)O1)[C@]34O)O2	9	17	15	30	4	·
Cc1ccc(C(=O)Nc2ccccc2C(=O)N2CC3(C)CC2CC(C)(C)C3)cc1 (stereo not drawn)	13	31	-92	33	44*	24
Cc1cnc(C(=O)OC(C(=O)Nc2cc(C(F)(F)F)ccc2Cl)c2ccccc2)cn1 (stereo not drawn)	10	29	-3	28	98*	19
COc1ccc(-c2nc(C#N)c(NCCc3ccccc3)o2)cc1OC	22	48	14	24	46*	41*
O=C(Oc1ccc2[nH]cc(CCN3C(=O)c4ccccc4C3=O)c2c1)c1ccco1	24	30	·	31	43*	39*
